High-throughput results: PubChem BioAssay, several laboratories
The list is not random: actives were taken first. Their share in the collection is about 4%.
FAS TE block = FAS thioesterase (human) inhibition | P49327 | recombinant FAS-TE, OMFH fluorogenic substrate, fluorescence endpoint | inhibition, % at 15 µM | actives 0.67% (n = 360,000);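 active = compounds whose normalised, plate-corrected inhibition of enzyme fluorescence in the single-dose primary screen is 50% or more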
ADAM17 inh = inhibits human ADAM17. P78536. recombinant ADAM17, EDANS/DABCYL FRET peptide cleavage. inhibition, % at 6.95 µM. actives 0.83% (n = 370,000). AID 720648;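 active = inhibition above the mean of compounds lying between control limits plus 3 SD, set per campaign, cut at about 8.5% in these data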
Target sequence (P78536 215-824 limits assumed): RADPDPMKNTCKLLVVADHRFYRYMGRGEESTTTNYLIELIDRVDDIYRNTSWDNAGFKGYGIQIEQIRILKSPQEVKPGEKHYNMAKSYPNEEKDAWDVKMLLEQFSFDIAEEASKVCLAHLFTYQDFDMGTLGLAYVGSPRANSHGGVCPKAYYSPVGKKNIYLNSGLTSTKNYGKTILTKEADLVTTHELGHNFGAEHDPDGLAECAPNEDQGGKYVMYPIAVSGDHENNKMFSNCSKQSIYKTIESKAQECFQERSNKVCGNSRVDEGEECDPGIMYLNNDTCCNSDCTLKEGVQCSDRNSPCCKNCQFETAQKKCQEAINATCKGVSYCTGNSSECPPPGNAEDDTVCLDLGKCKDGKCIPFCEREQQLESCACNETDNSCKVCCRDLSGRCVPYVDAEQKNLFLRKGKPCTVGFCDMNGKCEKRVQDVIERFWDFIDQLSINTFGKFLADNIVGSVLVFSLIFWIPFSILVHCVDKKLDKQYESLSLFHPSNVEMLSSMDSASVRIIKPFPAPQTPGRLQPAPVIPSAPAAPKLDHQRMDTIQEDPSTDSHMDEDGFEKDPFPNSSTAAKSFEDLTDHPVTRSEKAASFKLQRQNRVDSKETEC
GRIN3A LBD mod = modulates the human NR3A ligand-binding domain; AID 1259313; actives 2.5% (n = 340,000); NR3A LBD differential scanning fluorimetry, Tm shift; 0% = protein alone, 100% = glycine-bound protein; Tm shift relative to glycine control, % at 25 µM;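 active = melting temperature shift of at least 10% of the positive control shift, at one fixed dose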
aDG glyco up = increases alpha dystroglycan glycosylation; activation, % at 10 µM; actives 0.22% (n = 360,000); Pro5-aDG cells, alpha-DG glycosylation AlphaScreen (IIH6); 0% Pro5, 100% B10-LARGE cell signal;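 active = activation of at least 8% versus controls, or a plate z-score of at least 8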;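 note: Pro5 are CHO cells carrying HIG-tagged alpha-DG that lacks glycosylation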
ADAM10 inh = inhibitors of human ADAM10; O14672; recombinant ADAM10, EDANS/DABCYL FRET peptide cleavage, 3 h; inhibition, % at 7 µM; actives 0.62% (n = 370,000); AID 720582;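 active = inhibition above a per-campaign cutoff equal to the mean of compounds falling between control-based bounds plus 3 SD, cut at about 20% in these data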
aDG glyco conf = alpha-DG glycosylation activation, confirmation; shares compounds with aDG glyco up; AID 651671; Pro5-aDG cells, IIH6 AlphaLISA; scaled to LARGE-overexpressing B10 cells as 100%; activation, % at 10 µM (by protocol); actives 17% (n = 600);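 active = activation of at least 7% in one or more replicates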;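 note: cells exposed to compound for two days before detection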
Each line names hits and unclear results; the compound was inactive in the other large screens (follow-up assays come after a bar, where shown); ! = not active in a repeat.

O=C1C(=O)N(Cc2ccco2)C(c2cccs2)/C1=C(\O)c1cccc([N+](=O)[O-])c1 (stereo not given)	none
Cc1ccc(S(=O)(=O)N2C3CCCCC3O[C@H]2CC(=O)c2ccccc2)cc1 (stereo not given in full)	none (no result: FAS TE block, GRIN3A LBD mod)
O=C(Nc1ccc(Cl)c([N+](=O)[O-])c1)c1ccco1	none
CCC1CCCN1Cn1cnc2c([nH]c3ccc(OC)cc32)c1=O (stereo not given)	aDG glyco up 3.8 | aDG glyco conf inactive
CCn1c2ccccc2c2cc(NC(=O)c3cccc([N+](=O)[O-])c3C)ccc21	none
CC(C)COc1cccc(C(=O)NNC(=O)C2COc3ccccc3O2)c1 (stereo not given)	aDG glyco up 6.2 | aDG glyco conf inactive
CCCCOC(=O)CSc1nc(N)c(C#N)c(-c2ccc(OCC)cc2)c1C#N	none
Cc1cc2ncc(S(=O)(=O)c3ccccc3)c(N)n2n1	aDG glyco up 6.3 | aDG glyco conf inactive
O=C(c1cc(Cl)ccc1O)N1CCN(S(=O)(=O)c2cccs2)CC1	none
Cc1ccc(NC(=O)C(NC2CCCC2)c2ccccc2)cc1Cl (stereo not given)	none
CCOC(=O)c1cnc(-n2nc(C)cc2C)nc1Nc1ccc(C)cc1	aDG glyco up 6.5 | aDG glyco conf inactive
CCOC(=O)/C(=C\C=C\N1CCOCC1)C(C)=O	none
CCOc1ccc2nc(NC(=O)CSC3=NCCS3)sc2c1	GRIN3A LBD mod 18, aDG glyco up 3.4 | aDG glyco conf inactive
O=C(COC(=O)CN1C(=O)C2CCCCC2C1=O)Nc1c(Cl)cccc1Cl (stereo not given)	aDG glyco up 4.4 | aDG glyco conf inactive
COc1ccc(OC)c(C(=O)N(C[C@H]2CC[C@@H]([C@@H]3CC[C@H](CO)O3)O2)C(C(=O)NC(C)(C)C)c2ccc(-c3ccccc3)cc2)c1 (stereo not given in full)	aDG glyco up 5.8 | aDG glyco conf inactive
CC(C)(C)NC(=O)NC(=O)CSc1nnc(-c2ccccc2F)n1N	none
NC(=S)NN=C(c1ccc(Br)cc1)C1CC1	aDG glyco up 5.7 | aDG glyco conf inactive
CN(C)/C=c1\sc2c(C#N)cc(C(=O)c3ccc(Br)cc3)n2c1=O	none
COc1cccc(N2CCN(c3ccc([N+](=O)[O-])cn3)CC2)c1	aDG glyco up 3.4 | aDG glyco conf inactive
Brc1ccc2ncnc(NCc3ccccc3)c2c1	aDG glyco up 8.2 | aDG glyco conf 3.4
Cc1cccc2cc(C#N)c(SCC(=O)Nc3ccccc3N3CCOCC3)nc12	aDG glyco up 4.9 | aDG glyco conf inactive
CCC(=O)Nc1nc2ccc(NC(C)=O)cc2s1	none
COc1ccc2[nH]c3c(N4CCN(Cc5ccc6c(c5)OCO6)CC4)ncnc3c2c1	aDG glyco up 8.3 | aDG glyco conf inactive
CCC(c1nnnn1Cc1cccs1)N1CCN(c2nc3ccccc3s2)CC1 (stereo not given)	aDG glyco up 12 | aDG glyco conf 3.4
O=C(NC(c1ccc(Cl)cc1)c1cnccn1)C1CCN(CCCc2ccccc2)CC1 (stereo not given)	none (no result: ADAM17 inh, GRIN3A LBD mod, ADAM10 inh)
COc1ccc2[nH]c(C(=O)Nc3ccc(C)c(F)c3)cc2c1	none
S=c1[nH]nc(COc2ccccc2)n1/N=C/C=C/c1ccccc1	none
c1csc(-c2nc3c4ccccc4c4ccccc4c3[nH]2)c1	GRIN3A LBD mod 28, aDG glyco up 5.5 | aDG glyco conf inactive
COc1ccccc1CNC(=O)C1CSC2(C)CCC(=O)N12 (stereo not given)	none
CCc1ccc(C2c3[nH]c4ccccc4c3CCN2C(=O)CN2CCN(CC)CC2)cc1 (stereo not given)	aDG glyco up 8.0 | aDG glyco conf 13
COc1ccccc1CN=Cc1[nH]c2ccc(Br)c(Cl)c2c1O	aDG glyco up 5.8 | aDG glyco conf inactive
CCCCC(=O)N1CCN(c2nc3ccc(Br)cc3s2)CC1	none
CCOc1ccccc1N1CCN(C(=O)CSc2ccc3c(c2)OCCO3)CC1	none
O=C(Nc1cccc(O)c1)c1cccc(S(=O)(=O)Nc2cccc(O)c2)c1	none
CC1(C(=O)Nc2cnc3ccccc3c2)CCN1Cc1ccc2c(c1)OCCO2 (stereo not given)	none (no result: GRIN3A LBD mod)
Cc1cc(C)c2c(=O)n(CC(=O)NCCCN3CCN(c4ccccc4F)CC3)sc2n1	none (no result: FAS TE block, ADAM17 inh, aDG glyco up, ADAM10 inh)
CCc1ccc(S(=O)(=O)NCc2ccc(C(=O)NCCN(Cc3ccccc3)C(C)C)cc2)cc1	aDG glyco up 4.5 (no result: GRIN3A LBD mod) | aDG glyco conf inactive
Cc1cc(C(=O)Nc2ccc(Cl)cc2)n(-c2ccccc2)n1	aDG glyco up 2.7 | aDG glyco conf inactive
O=C(CCNS(=O)(=O)c1ccccc1)NCCCSc1ccccc1	none
NC(CCc1ccccc1)c1csc(Nc2ccc(C(=O)c3ccccc3)cc2)n1 (stereo not given)	aDG glyco up 8.0 (no result: GRIN3A LBD mod) | aDG glyco conf inactive
CCOC(=O)c1cc(-c2ccc(F)cc2)n(CCC(=O)NC2CCN(Cc3ccccc3)CC2)c1C	aDG glyco up 8.4 | aDG glyco conf 3.5
COc1ccccc1NC(=O)COC(=O)c1ccccn1	none
O=C(CSc1ccccn1)Nc1ccc(Cl)c([N+](=O)[O-])c1	none
COC(=O)C1CCN(C(=O)COC(=O)c2cc(-c3ccccc3)nc3ccc(OC)cc23)CC1	aDG glyco up 6.7 (no result: ADAM17 inh, ADAM10 inh) | aDG glyco conf inactive
O=C(NC(Cc1ccccc1)C(=O)O)/C(=C\c1ccco1)NC(=O)c1ccco1 (stereo not given)	none
COc1cccc(-n2nnc(S(=O)(=O)c3ccc(C)cc3)c2N)c1	none
COc1ccc(CN2CCC(C(=O)Nc3ccc(Oc4cccnc4)cc3)CC2)c(C)c1C	aDG glyco up 2.2 | aDG glyco conf 4.7
COc1ccc(CNCCC(c2ccccc2)c2ccc3c(c2)OCO3)cc1 (stereo not given)	aDG glyco up 3.9 | aDG glyco conf inactive
COC(=O)c1ccc(CNC(=O)Cn2cnc3c(NCc4ccccc4)ncnc32)cc1	aDG glyco up 8.3 | aDG glyco conf inactive
Cn1c(SCC(=O)N2CCCc3ccccc32)nnc1-c1ccccc1	aDG glyco up 3.7 | aDG glyco conf inactive
CC(C)[C@H](NC(=O)c1ccccc1)C(=O)NC1=NCCS1	none
Cc1ccc(NC(C(N)=O)c2c(C)[nH]c(=O)[nH]c2=O)cc1 (stereo not given)	none
CC(=O)Nc1ccc(/C=C/c2nc3ccccc3o2)cc1	none
COc1cccc(N2CCN(CC(=O)Nc3nc4c(s3)CC(C)CC4)CC2)c1 (stereo not given)	none
COc1ccc(CN2C(=O)C(CC(=O)NC3CCCC3)CC(C(=O)N(C(C)C)C(C)C)=C2C)cc1 (stereo not given)	aDG glyco up 5.0 (no result: GRIN3A LBD mod) | aDG glyco conf inactive
CCN1CCN(C(=S)c2ccc(OCC(=O)N3CCOCC3)cc2)CC1	none
Cc1ccc(OCCNS(=O)(=O)c2ccc(Cl)cc2)cc1	none
CCN(CC)S(=O)(=O)c1ccc2[nH]c(=O)cc(C(=O)Nc3cccc(C(C)=O)c3)c2c1	aDG glyco up 9.2 | aDG glyco conf inactive
